The values that follow come from article PMC4336329 (PLoS ONE, 2015).

About 2,200 (0.71%) of roughly 310,000 compounds showed an effect of 50% or more. The effect is printed as a negative number. Shown is part of a subset that was picked to be rich in strong results.

The target in this assay is human ether-à-go-go-related gene (hERG) potassium channel (human, UniProt Q12809). Put plainly: primary screen, population patch clamp on CHO cells stably expressing hERG; higher = less effect of the substance.
Chain of human ether-à-go-go-related gene (hERG) potassium channel (Q12809 whole entry, looked up): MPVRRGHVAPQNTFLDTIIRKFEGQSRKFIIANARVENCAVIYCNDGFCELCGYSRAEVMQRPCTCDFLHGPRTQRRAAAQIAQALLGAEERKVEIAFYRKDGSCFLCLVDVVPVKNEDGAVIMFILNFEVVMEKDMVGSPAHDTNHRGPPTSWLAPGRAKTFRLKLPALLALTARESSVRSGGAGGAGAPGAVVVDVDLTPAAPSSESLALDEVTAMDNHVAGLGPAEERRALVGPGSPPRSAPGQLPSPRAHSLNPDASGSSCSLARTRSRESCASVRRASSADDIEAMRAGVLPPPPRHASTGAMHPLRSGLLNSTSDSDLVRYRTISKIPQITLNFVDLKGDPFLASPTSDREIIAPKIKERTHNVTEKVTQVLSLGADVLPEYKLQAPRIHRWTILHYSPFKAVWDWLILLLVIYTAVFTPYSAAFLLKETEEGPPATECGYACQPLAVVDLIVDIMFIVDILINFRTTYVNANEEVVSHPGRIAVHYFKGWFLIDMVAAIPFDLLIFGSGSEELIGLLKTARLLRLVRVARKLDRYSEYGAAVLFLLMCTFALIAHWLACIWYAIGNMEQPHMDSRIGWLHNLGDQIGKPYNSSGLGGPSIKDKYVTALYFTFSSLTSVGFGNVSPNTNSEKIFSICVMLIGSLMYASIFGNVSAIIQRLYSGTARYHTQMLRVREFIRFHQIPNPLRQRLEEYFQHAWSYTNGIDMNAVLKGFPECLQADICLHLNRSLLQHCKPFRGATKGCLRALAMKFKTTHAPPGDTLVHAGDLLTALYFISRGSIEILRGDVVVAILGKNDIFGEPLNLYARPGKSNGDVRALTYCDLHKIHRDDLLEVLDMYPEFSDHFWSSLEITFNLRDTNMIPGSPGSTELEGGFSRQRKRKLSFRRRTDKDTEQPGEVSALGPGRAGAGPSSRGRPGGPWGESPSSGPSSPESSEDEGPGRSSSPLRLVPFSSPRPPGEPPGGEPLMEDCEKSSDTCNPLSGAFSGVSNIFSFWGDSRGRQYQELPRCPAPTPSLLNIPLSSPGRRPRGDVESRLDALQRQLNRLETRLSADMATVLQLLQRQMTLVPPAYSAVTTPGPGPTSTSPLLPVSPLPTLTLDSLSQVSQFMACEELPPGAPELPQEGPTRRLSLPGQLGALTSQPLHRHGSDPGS
In the case of `COc1ccc(C2c3ccc(O)cc3Oc3ncn4nc(-c5ccccn5)nc4c32)cc1` (stereo not drawn), the “hERG current change (%, negative = inhibition) at 1uM” value is listed as 18.3%. As to `COc1cc(C(=O)N2CCN(C(=O)COc3ccc4ccccc4c3)CC2)cc(OC)c1OC`, the “hERG current change (%, negative = inhibition) at 1uM” value is -54%. With `O=C(O)c1ccc(S(=O)(=O)N(CCc2ccccc2)Cc2ccc(Cl)cc2)cc1` the figure was 11.5%; with `Cn1c(SCc2ccc(C#N)cc2)nnc1-c1ccncc1`, 6.61%; with `CN1CCN(NC(=S)NC2CCCCC2)CC1`, 3.73%. As for `COc1ccc(C[C@@H]2CN3C(=NC[C@@H]3Cc3ccc(O)cc3)N2C[C@H](C)NC(=O)CCC2CCCCC2)cc1`, the figure is -64.6%; as for `NC(=O)NC(c1ccc(Cl)cc1)c1ccccc1Cl` (stereo not drawn), 7.43%.

Take `CCOc1cc(/C=N/NC(=O)CNc2ccc(C)cc2)ccc1OC(=O)c1ccccc1`: the “hERG current change (%, negative = inhibition) at 1uM” value is -0.419%. `CC(=O)CCc1ccc(OCCCCN2CCC(Cc3ccccc3)CC2)cc1.O=C(O)C(=O)O`: the “hERG current change (%, negative = inhibition) at 1uM” value is -68.3%. `Cc1ccc(-n2ccnc2SCC(=O)N(CC(C)C)C2CCS(=O)(=O)C2)c(C)c1` (stereo not drawn): the “hERG current change (%, negative = inhibition) at 1uM” value is listed as -3.07%. In the case of `CCC(=O)c1ccccc1OCCN1CCN(CC)CC1.O=C(O)C(=O)O`, the “hERG current change (%, negative = inhibition) at 1uM” value worked out at -2.43%. Consider `CCc1ccc(-c2nc(CN3CCC(C(=O)NCc4ccc(F)cc4)CC3)c(C)o2)cc1`, for which the “hERG current change (%, negative = inhibition) at 1uM” value came out at -12.4%. With `C(=N\n1cnnc1)/c1cccs1`, the “hERG current change (%, negative = inhibition) at 1uM” value is reported as 5.5%. In the case of `Cn1c(SCC(=O)Nc2ccc3c(c2)OCCO3)nnc1-c1ccccn1`, the “hERG current change (%, negative = inhibition) at 1uM” value stood at 6.5%. Regarding `O=C(NC1CCCCC1)c1ccccc1NC(=O)C1CC(=O)N(c2ccccc2)C1` (stereo not drawn), the “hERG current change (%, negative = inhibition) at 1uM” value was -64.3%.

For the molecule `COc1ccc(CCNC(=O)/C=C/c2ccco2)cc1OC`, the “hERG current change (%, negative = inhibition) at 1uM” value is given as 5.95%.

For the molecule `O=C(O)C(=O)O.c1ccc(-c2ccccc2OCCCN2CCCCCC2)cc1`, the “hERG current change (%, negative = inhibition) at 1uM” value is recorded as -52.7%. As for `CCOC(=O)N1CCN(C(=O)/C(=C/c2cccs2)NC(=O)c2cccs2)CC1`, the “hERG current change (%, negative = inhibition) at 1uM” value turned out to be -6.55%. With `Cc1cc(C)c[n+](CC(=O)c2ccccc2)c1.[Br-]` the figure was 20.1%; with `O=C(CN1CCCCCC1)NCc1ccccc1`, 11.8%; with `O=C(c1ccc(C(F)(F)F)cc1)C1CCCN(Cc2cccn2-c2ncccn2)C1` (stereo not drawn), -88%. On to `Cc1ccn2c(=O)nc(SCC(=O)NC3CCCCC3)nc2c1`, for which the “hERG current change (%, negative = inhibition) at 1uM” value was 2.62%. For the molecule `CCN1C(=O)C(CC(=O)Nc2ccc(Cl)cc2)N(NC(=O)c2ccncc2)C1=S` (stereo not drawn), the “hERG current change (%, negative = inhibition) at 1uM” value is recorded as 12.2%. For the molecule `CCN(CC)CCNC(=O)c1ccc(NC(=O)c2cc(-c3ccco3)nc3ccccc23)cc1`, the “hERG current change (%, negative = inhibition) at 1uM” value stood at 9.15%. In the case of `CCOC(=O)N/N=C/c1cccnc1`, the “hERG current change (%, negative = inhibition) at 1uM” value was determined as 5%. With `O=C(Nc1cc(C(=O)N2CCCC2)ccc1N1CCCC1)c1ccccc1F` the figure was -82.8%. As to `Cl.OC(COc1ccc(Cl)cc1)CN1C2=NCCCN2c2ccccc21` (stereo not drawn), the “hERG current change (%, negative = inhibition) at 1uM” value is given as -82%. In the case of `CCN(CC)CCSc1nnc2c3cc(C)ccc3n(Cc3ccccc3)c2n1`, the “hERG current change (%, negative = inhibition) at 1uM” value is given as -81.6%.

`CCOC(=O)C1(CCOc2ccccc2)CCN(Cc2cccc3c2OCO3)CC1`: the “hERG current change (%, negative = inhibition) at 1uM” value amounted to -7.1%. Turning to `CC1CC(C)CN(CCCOc2ccccc2[N+](=O)[O-])C1.O=C(O)C(=O)O` (stereo not drawn), the “hERG current change (%, negative = inhibition) at 1uM” value is 5.91%. With `Cc1nn(-c2cccc(Cl)c2)c2c1C(c1ccncc1)C(C#N)=C(N)O2` (stereo not drawn), the “hERG current change (%, negative = inhibition) at 1uM” value was 5.94%. With `Cc1cccn2c(=O)c3cc(C(=O)NCc4cccnc4)c(=N)n(CC4CCCO4)c3nc12` (stereo not drawn) the figure was -78.5%; with `Cc1nc2ncnn2c(C)c1CCC(=O)N1CCc2ccccc2C1`, -19.5%. Regarding `COc1ccc(NC(=O)Nc2nnc(-c3ccco3)s2)cc1`, the “hERG current change (%, negative = inhibition) at 1uM” value is recorded as 12.3%. With `COc1ccc(C(C(O)C(=O)c2c[nH]c3ccccc23)N2CCN(c3ccc(OC)cc3)CC2)cc1` (stereo not drawn), the “hERG current change (%, negative = inhibition) at 1uM” value was 2.28%. Take `CCc1ccc(-n2nnnc2SCC(=O)Nc2ccc(NC(C)=O)cc2)cc1`: the “hERG current change (%, negative = inhibition) at 1uM” value is 20.4%. On to `CN(CCc1ccccc1)C1CCCN(S(=O)(=O)c2cccc(F)c2)C1` (stereo not drawn), for which the “hERG current change (%, negative = inhibition) at 1uM” value is on record as -2.76%.

For `O=S(=O)(c1ccc(NC(=S)NCCc2ccccc2)cc1)N1CCOCC1`, the “hERG current change (%, negative = inhibition) at 1uM” value is on record as 3.71%. With `CCn1c(=N)c(C(=O)NCCCOC)cc2c(=O)n3cccc(C)c3nc21`, the “hERG current change (%, negative = inhibition) at 1uM” value is recorded as -47%.

`CN1C(=O)C2(C(C#N)=C(N)Oc3c2oc(CO)cc3=O)c2ccccc21` (stereo not drawn): the “hERG current change (%, negative = inhibition) at 1uM” value was 12%. Take `Cl.O=C(CN1CCN(c2ccc(F)cc2)CC1)N1CCC(Cc2ccccc2)CC1`: the “hERG current change (%, negative = inhibition) at 1uM” value came to -5.57%. For the molecule `O=C(Cc1ccccc1)N1CCN(C2CCCCCC2)CC1.O=C(O)C(=O)O`, the “hERG current change (%, negative = inhibition) at 1uM” value is given as 4.29%. As for `CC(C)[C@@H](C(=O)NC1CCN(Cc2ccccc2)CC1)N1C(=O)N2CCc3c([nH]c4ccccc34)[C@@]2(C)C1=O`, the “hERG current change (%, negative = inhibition) at 1uM” value was determined as -4.75%. On to `CC(OC(=O)CCC(=O)c1ccccc1)C(=O)Nc1ccc(F)cc1` (stereo not drawn), for which the “hERG current change (%, negative = inhibition) at 1uM” value is given as -299%. Take `Cc1cc2oc(=O)cc(CN3CCN(Cc4ccccc4)CC3)c2cc1Cl`: the “hERG current change (%, negative = inhibition) at 1uM” value was 0.748%.
